The list is not random: actives were taken first. Their share in the collection is about 9.8%.
KDM4E inh – inhibitors of human JMJD2E histone demethylase; JMJD2E catalytic domain, FDH-coupled NADH fluorescence (FDH is formaldehyde dehydrogenase); Potency, µM (doses to about 57.1 µM), most hits filed as inhibitors; B2RXH2; 1.6% of 230,000 active; active means well fitted inhibition curve with a large enough effect, not every such curve was filed as active; inconclusive means small, poorly fitted or top-dose-only effect, or another doubt; inactive means no such curve, though single readings can be large or run the other way; further: nearly all actives have a fitted effect of over 50% in size
CBFb RUNX1 block – inhibitors of human CBF-beta and RUNX1 interaction; 230,000 tested, under 10 active; AlphaScreen CBFb-His/RUNX1-biotin binding, biochemical; AID 1477; Potency, µM (doses to about 59.8 µM), actives largely listed as inhibitors
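Compounds were screened at multiple concentrations against a preformed CBF-beta(His)/RUNX1(biotin) complex (30 nM of each) for 15 min at room temperature, followed by 90 min with nickel and streptavidin beads and AlphaScreen reading.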
HTT ATP protect – cytoprotection in Huntington HTT-Q103 PC12 cell model. PC12 HTT-Q103 induced, cytoprotection, ATP luminescence, 40 h. Potency, µM (top dose mostly 56.4 µM), actives largely listed as activators. 0.14% of 230,000 active. AID 1471; further: nearly all actives have a fitted effect of over 45% in size
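ATP quantification (ATPlite) reports survival of PC12 cells in which tebufenozide, 100 nM final, switches on Htt exon 1 with 103 glutamines linked to GFP; compounds are titrated.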
ALDH1A1 inh – ALDH1A1 (human) enzyme inhibition; 7.3% of 220,000 active; Purified ALDH1A1, NADH fluorescence, propionaldehyde substrate; Potency, µM (series often up to 75.3 µM), usual class: inhibitors; P00352; AID 1030; active means well fitted inhibition curve with a large enough effect, not every such curve was filed as active; inconclusive means small, poorly fitted or top-dose-only effect, or another doubt; inactive means no such curve, though single readings can be large or run the other way
Target sequence (P00352 whole entry, looked up): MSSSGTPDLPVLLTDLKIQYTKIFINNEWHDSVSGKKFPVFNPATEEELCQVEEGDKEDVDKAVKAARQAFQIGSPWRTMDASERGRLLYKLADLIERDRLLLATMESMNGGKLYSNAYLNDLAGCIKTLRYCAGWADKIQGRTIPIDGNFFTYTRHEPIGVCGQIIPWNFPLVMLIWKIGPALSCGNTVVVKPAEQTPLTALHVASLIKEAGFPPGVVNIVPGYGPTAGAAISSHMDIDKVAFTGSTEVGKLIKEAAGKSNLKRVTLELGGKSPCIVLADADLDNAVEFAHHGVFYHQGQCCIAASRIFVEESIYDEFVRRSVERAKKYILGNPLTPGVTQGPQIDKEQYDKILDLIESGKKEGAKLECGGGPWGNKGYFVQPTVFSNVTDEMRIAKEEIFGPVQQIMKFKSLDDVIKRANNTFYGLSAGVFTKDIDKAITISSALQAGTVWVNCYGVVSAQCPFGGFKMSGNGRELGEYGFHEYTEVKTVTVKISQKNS
HttQ103 aggreg – mutant huntingtin aggregation inhibition | PC12 HttQ103-GFP aggregates, Acumen cytometry, 40 h | Potency, µM (top dose mostly 46.1 µM), hits mostly inhibitors | 1.1% of 220,000 active; further: nearly all actives have a fitted effect of over 60% in size
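Steps: seed 1500 PC12 HTTQ103-GFP cells/well; add tebufenozide, 100 nM final; add compound titration; add ATPLite reagent; quantify GFP aggregates by laser scanning cytometry.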
HPGD inh – HPGD (human) dehydrogenase inhibition; Potency, µM, hits mostly inhibitors; P15428; purified HPGD, NADH fluorescence kinetic, PGE2 substrate; 4.3% of 150,000 active; active means well fitted inhibition curve with a large enough effect, not every such curve was filed as active; inconclusive means small, poorly fitted or top-dose-only effect, or another doubt; inactive means no such curve, though single readings can be large or run the other way
Target sequence (P15428 whole entry, looked up): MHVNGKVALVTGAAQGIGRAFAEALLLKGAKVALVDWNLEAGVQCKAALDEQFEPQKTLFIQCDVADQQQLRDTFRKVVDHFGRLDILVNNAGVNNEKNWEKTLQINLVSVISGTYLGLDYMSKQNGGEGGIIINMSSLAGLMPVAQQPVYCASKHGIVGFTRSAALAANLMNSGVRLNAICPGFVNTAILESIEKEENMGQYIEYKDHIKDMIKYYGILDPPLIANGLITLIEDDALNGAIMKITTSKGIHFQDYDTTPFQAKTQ
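NADH formation kinetics: reaction with 30 uM PGE2 and 1 mM NAD+ (final), 20 nM enzyme, Tris-HCl pH 8 with Tween 20, after 15 min compound preincubation at room temperature. Fluorescence change, last versus first of five reads.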
Large screens that a line does not name were inactive; ! = not active in a repeat. Unless noted, the call rests on the fitted dose curve; in most records, active means well fitted curve in the direction sought with a large enough effect; inconclusive means small, poorly fitted or top-dose-only effect, or another doubt; inactive means no such curve, though single readings can be large; an effect the other way counts as inactive or inconclusive.

CCN1/C(=C/c2ccc3ccccc3[n+]2CC)C=Cc2ccccc21	CBFb RUNX1 block inconclusive, ALDH1A1 inh inconclusive, HttQ103 aggreg 3.16µM
CCOc1ccc(-n2cccc2C=O)cc1	ALDH1A1 inh inconclusive
O=C(NCc1ccccc1)C1=C[C@H](C2CCCCC2)C[C@H](OCc2ccc(CO)cc2)O1	ALDH1A1 inh inconclusive (no result: HPGD inh)
COC(=O)c1ccc(N2C(=O)CC(Sc3n[nH]c(C)n3)C2=O)cc1 (stereo unspecified)	ALDH1A1 inh 0.56µM, HPGD inh 16µM
O=C(C1=C(O)C(=O)N(c2nccs2)C1c1ccccc1)c1cc2ccccc2o1 (stereo unspecified)	KDM4E inh inconclusive, ALDH1A1 inh 22µM (no result: HPGD inh)
Cc1ccc(Cn2ccc(=O)c(OCc3c(Cl)cccc3Cl)c2C)cc1	none
O=c1cc(CSc2nnc(-c3cccs3)n2Cc2ccccc2)nc2sc3ccccc3n12	ALDH1A1 inh 7.9µM, HttQ103 aggreg inconclusive
Cn1c(SCC(=O)c2ccccc2)nnc1C1COc2ccccc2O1 (stereo unspecified)	ALDH1A1 inh inconclusive (no result: HPGD inh)
CCCN1Cc2cccc(C(=O)NCCCOC(C)C)c2C1=O	ALDH1A1 inh 22µM
O=C(Nc1cccc(S(=O)(=O)N2CCCCC2)c1)c1ccc([N+](=O)[O-])o1	HTT ATP protect inconclusive, ALDH1A1 inh inconclusive, HttQ103 aggreg inconclusive (no result: HPGD inh)
CO[C@]1(NC(=O)[C@H](C(=O)O)c2ccc(O)cc2)C(=O)N2C(C(=O)O)=C(CSc3nnnn3C)CO[C@H]21	none
CCOC(=O)CSc1nnc(-c2cccs2)n1-c1ccccc1	ALDH1A1 inh inconclusive, HPGD inh 28µM
Cc1csc(N(C(=O)c2cccc(S(=O)(=O)N(C)C)c2)c2ccccc2)n1	ALDH1A1 inh inconclusive
O=C(Nc1nc2ccccc2s1)NC1CCCCC1	ALDH1A1 inh inconclusive (no result: HPGD inh)
O=C(/C=C\c1ccccc1)c1ccccc1O	none (no result: KDM4E inh, HttQ103 aggreg, HPGD inh)
CN(CCC#N)C(=O)CC1(Cc2ccccc2)CCOC(C)(C)C1 (stereo unspecified)	none (no result: ALDH1A1 inh, HPGD inh)
NC(Cc1c[nH]c2ccccc12)C(=O)NCC(=O)O (stereo unspecified)	none (no result: HttQ103 aggreg)
CC(C)C(=O)N1CCN(c2ccc(NC(=O)c3ccc([N+](=O)[O-])o3)cc2Cl)CC1	ALDH1A1 inh inconclusive (no result: HPGD inh)
CCOc1ccc(NS(=O)(=O)c2ccc(C)c(C(=O)O)c2)cc1	none (no result: KDM4E inh, CBFb RUNX1 block, HTT ATP protect, HttQ103 aggreg)
COc1ccc(-c2nnc3ccc(SCC(=O)NCc4ccco4)nn23)cc1OC	HPGD inh 14µM
CN1CCN(c2ncc3nc(-c4cn(C)c5ccccc45)c(=O)n(-c4ccccc4)c3n2)CC1	ALDH1A1 inh inconclusive (no result: KDM4E inh, CBFb RUNX1 block, HttQ103 aggreg, HPGD inh)
COc1ccc(S(=O)(=O)N2CCOCC2)cc1NC(=O)CSc1cccc[n+]1[O-]	none (no result: ALDH1A1 inh, HPGD inh)
Cc1ccc(/C=C2\SC(N3CCCC3)=NC2=O)cc1	none (no result: HPGD inh)
C=CCNC(=S)NS(=O)(=O)c1cccs1	ALDH1A1 inh 18µM (no result: HTT ATP protect, HPGD inh)
NC(=O)Nc1ccc(C(=O)OCC(=O)NC2CCCCC2)cc1	none (no result: HPGD inh)
COc1ccccc1N(O)C1CC(=O)N(c2ccc(Br)cc2)C1=O (stereo unspecified)	ALDH1A1 inh 17.8µM, HPGD inh 28.2µM
COC(=O)C1=C(C(=O)OC)[C@@H]2N(Cc3ccccc3)c3ccccc3[C@@]23C[C@@H](C(=O)OC)N(S(=O)(=O)c2ccc(C#N)cc2)C3=N1	none (no result: HttQ103 aggreg)
O=S(=O)(NCCSc1ccccc1)c1ccc2c(c1)OCCO2	ALDH1A1 inh 0.562µM
Cc1ccc(N/N=C(\C#N)C(N)=S)c(C)c1	ALDH1A1 inh inconclusive, HPGD inh 14.1µM (no result: HTT ATP protect)
Cc1cc([N+](=O)[O-])cnc1NC(C)c1ccccc1 (stereo unspecified)	ALDH1A1 inh 22µM, HttQ103 aggreg inconclusive
Fc1ccc(NC(=S)Nc2ccccc2Cl)cc1	HTT ATP protect inconclusive (no result: HPGD inh)
CCCN=C1NC(=O)C(CC(=O)NCCc2ccccc2)S1 (stereo unspecified)	ALDH1A1 inh 28µM (no result: HPGD inh)
CC(C)NC(=O)CSc1nc2ccccc2n1CC(=O)N(C(C)C)C(C)C	none (no result: HPGD inh)
Cc1c(Cl)cccc1NC(=O)CSc1nnc(CCNC(=O)OC(C)(C)C)o1	none
CCC(=O)N1CCc2cc(S(=O)(=O)NCCCN3CCN(Cc4ccccc4)CC3)ccc21	ALDH1A1 inh 18µM
CCOc1ccccc1-n1c(C)cc(C=O)c1C	ALDH1A1 inh inconclusive (no result: HPGD inh)
Cc1ccc(NC(=O)CN(C)C(=O)Cn2ncc(Cl)c(Cl)c2=O)cc1	ALDH1A1 inh 28.2µM, HttQ103 aggreg inconclusive
Fc1ccc(OCc2nnc(SCCN3CCOCC3)o2)cc1	HPGD inh 22µM
NC(=O)N/N=C/c1coc2ccc(O)cc2c1=O	KDM4E inh inconclusive, ALDH1A1 inh 18µM (no result: HPGD inh)
O=C(CCN1CCOCC1)c1ccccc1	ALDH1A1 inh 0.32µM
COc1ccccc1C(=O)Nc1ncc2c(n1)CC(c1ccco1)CC2=O (stereo unspecified)	CBFb RUNX1 block inconclusive, ALDH1A1 inh 8.91µM
O=C(CCCNS(=O)(=O)c1cccc2nsnc12)NCc1ccccc1	ALDH1A1 inh 5.01µM (no result: HPGD inh)
O=C(c1ccc(S(=O)(=O)N2CCCCC2)cc1)N1CCc2ccccc2C1	ALDH1A1 inh inconclusive (no result: HPGD inh)
CC1C=C[C@@H]2[C@H](C1)C(=O)N(Cc1ccccc1)[C@H]2c1ccccc1Br (stereo partly specified)	ALDH1A1 inh inconclusive (no result: KDM4E inh, HttQ103 aggreg)
Cc1ccc(Cn2ccc(NC(=O)c3cc(C4CC4)on3)n2)cc1	none (no result: ALDH1A1 inh, HPGD inh)
O=C(Cc1cccs1)N1CCC(c2nc3c(nnn3Cc3ccccc3Cl)c(=O)[nH]2)CC1	ALDH1A1 inh inconclusive, HPGD inh 16µM
CN(C)c1ccc(-c2nc3cnccn3c2Nc2ccc3c(c2)OCCO3)cc1	KDM4E inh inconclusive, CBFb RUNX1 block inconclusive (no result: ALDH1A1 inh, HPGD inh)
COc1ccc(C2C(C(=O)N3CCCCC3)CC(=O)N2c2ccc(OC)cc2)cc1 (stereo unspecified)	ALDH1A1 inh 14.1µM
Cc1cc(NC(=O)CSc2nc3cc(C(=O)NCCCOC(C)C)ccc3c(=O)n2Cc2ccco2)no1	KDM4E inh inconclusive (no result: HPGD inh)
COc1ccccc1-n1nnnc1SCC(=O)Nc1ccccn1	ALDH1A1 inh 0.63µM
Cc1nnc(SCC(=O)c2ccc(Cl)cc2)s1	ALDH1A1 inh inconclusive (no result: HPGD inh)
CC(=O)N[C@@H](CSC/C=C(\C)CC/C=C(\C)CC/C=C(\C)CCC=C(C)C)C(=O)O	none (no result: HttQ103 aggreg)
Cn1nc(C(F)(F)F)c(/C=N/OC(=O)c2ccccc2Cl)c1SCc1ccccc1Cl	HttQ103 aggreg 10µM
Cc1[nH]c2ccccc2c1/C=N/Nc1nncn1N	KDM4E inh inconclusive, ALDH1A1 inh inconclusive (no result: HPGD inh)
CCCn1c(SCC(=O)c2ccc3c(c2)OCCO3)nnc1-c1ccco1	none
CCOC(=O)c1cc([N+](=O)[O-])c([N+](=O)[O-])cc1NC(C)=O	ALDH1A1 inh 8.9µM, HPGD inh 22µM (no result: HTT ATP protect)
N#C/C(=C\c1ccc(O)c(O)c1)C(=O)NCCc1ccccc1	KDM4E inh 14.1µM, CBFb RUNX1 block inconclusive, ALDH1A1 inh inconclusive, HPGD inh 25.1µM (no result: HttQ103 aggreg)
COc1cc(OC)cc(-c2nnc(Nc3nc4c(F)cccc4s3)o2)c1	KDM4E inh inconclusive, ALDH1A1 inh inconclusive, HPGD inh inconclusive

Source: PubChem BioAssay
